According to PubChem BioAssay (Tox21):
Where “and” joins values, the source holds several entries; their conditions need not be identical. Equal values may be shown once. Records with an inconclusive call do not appear. Entries that show only a call come without a potency. The source holds several records for some structures; these can differ, active in one and inactive in another. Calls of active or inactive are those of the source. Unless noted, calls follow the shape of the full dose curve.

Experiments:
[1] = Nuclear factor erythroid 2-related factor 2/antioxidant responsive element (Nrf2/ARE) small molecule agonists: qHTS cell viability counter screen in human keratinocytes (AID 1919968; active = well fitted curve in the direction sought with a large enough effect in the repeat runs; an effect the other way counts as inactive or inconclusive; also: nearly all actives have a fitted effect of over 55% in size; also: potency is read from the fitted curve at half-maximal effect)
How it was run: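 HaCaT ARE reporter line, 1,500 cells/well; 5 h settle, 37 C/5% CO2; cpd in DMSO pinned; 23 h exposure; CellTiter-Fluor, 1 h; fluorescence.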

[2] = Nuclear factor erythroid 2-related factor 2/antioxidant responsive element (Nrf2/ARE) small molecule agonists: luciferase reporter gene qHTS assay in human keratinocytes (AID 1919969); also: nearly all actives have a fitted effect of over 35% in size; also: potency is read from the fitted curve at half-maximal effect
[3] = target: Gonadotropin-releasing hormone receptor (Homo sapiens) (UniProt P30968); test: Human gonadotropin-releasing hormone receptor (GnRHR) small molecule agonists, calcium flux assay in GnRHR-HEK293 cells (AID 1920063); also: nearly all actives have a fitted effect of over 35% in size
Gonadotropin-releasing hormone receptor (Homo sapiens), sequence (P30968 whole entry, looked up): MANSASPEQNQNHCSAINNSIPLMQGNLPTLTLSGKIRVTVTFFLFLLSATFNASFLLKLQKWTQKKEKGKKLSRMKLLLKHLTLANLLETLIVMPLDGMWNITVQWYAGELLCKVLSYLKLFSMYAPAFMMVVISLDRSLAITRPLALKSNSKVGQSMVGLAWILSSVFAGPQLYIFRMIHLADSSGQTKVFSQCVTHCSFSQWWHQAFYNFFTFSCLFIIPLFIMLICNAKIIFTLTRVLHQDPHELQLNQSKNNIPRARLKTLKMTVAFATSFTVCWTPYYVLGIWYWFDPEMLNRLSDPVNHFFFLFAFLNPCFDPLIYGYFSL
How it was run: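 GnRHR-HEK293, 1500 cells/well, 18 h 37 C/5% CO2; Ca dye 1 h 37 C; cpd pinned (DMSO), agonist mode; kinetic FL 480/540, 3 min, 1 s reads; 15 conc, n=3.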

[4] = target: KiSS-1 receptor (Homo sapiens) (UniProt Q969F8); test: Human kisspeptin (KISS1R) small molecule agonists, calcium flux assay in KISS1R-HEK293 cells (AID 1920064; active = well fitted curve in the direction sought with a large enough effect in the repeat runs; an effect the other way counts as inactive or inconclusive)
KiSS-1 receptor (Homo sapiens), sequence (Q969F8 whole entry, looked up): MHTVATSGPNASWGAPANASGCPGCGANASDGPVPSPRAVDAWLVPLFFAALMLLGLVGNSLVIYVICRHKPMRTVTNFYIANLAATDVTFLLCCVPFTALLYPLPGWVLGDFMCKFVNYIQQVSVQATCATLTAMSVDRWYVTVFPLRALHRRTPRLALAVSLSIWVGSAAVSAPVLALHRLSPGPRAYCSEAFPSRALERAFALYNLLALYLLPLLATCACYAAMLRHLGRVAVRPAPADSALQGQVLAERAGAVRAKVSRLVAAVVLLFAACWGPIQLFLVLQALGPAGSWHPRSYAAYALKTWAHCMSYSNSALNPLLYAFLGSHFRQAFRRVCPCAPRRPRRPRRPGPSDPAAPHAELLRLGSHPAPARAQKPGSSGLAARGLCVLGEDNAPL
How it was run: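 Stable human KISS1R HEK293 line; 18 h plating, 37 C/5% CO2; calcium dye 1 h 37 C; compound pin transfer; kinetic fluorescence Ex/Em 480/540, 3 min.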

[5] = G protein-coupled receptor (GPCR) small molecule agonists, calcium flux assay: HEK293 wild type cell line counter screen (AID 1920065)
How it was run: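 Kinetic fluorescence at Ex/Em 480/540, recorded every second over 3 min, served as the read-out after compound addition. Each compound was tested at 15 concentrations in triplicate on cells pre-loaded with calcium dye for 1 h.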

[6] = p53 small molecule agonists, cell-based qHTS assay with human liver microsomes (AID 1963577);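 also: p53 response element beta-lactamase reporter cells with liver microsomes plus NADPH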
How it was run: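 With metabolic activation: human liver microsomes (0.5 mg/mL final) plus NADPH (0.5 mg/mL final) added alongside compounds to p53RE-bla cells; 16 h 37 C exposure; beta-lactamase read by LiveBLAzer fluorescence.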

[7] = p53 small molecule agonists, cell-based qHTS assay with rat liver microsomes (AID 1963578)
How it was run: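 Metabolic activation by rat liver microsomes and NADPH, each 0.5 mg/mL final, added right after compounds to p53RE-bla reporter cells (4,000/well, plated 5 h earlier). 16 h at 37 C, then LiveBLAzer substrate for 2 h at room temperature in the dark; fluorescence read-out.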

[8] = p53 small molecule agonists, cell-based qHTS assay with human liver microsomes: qHTS cell viability counter screen (AID 1963579); also: nearly all actives have a fitted effect of over 45% in size; also: potency is read from the fitted curve at half-maximal effect
How it was run: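 Metabolic activation used human liver microsomes and NADPH, both 0.5 mg/mL final, over 16 hours at 37 C on p53RE-bla cells (4,000/well). Cytotoxicity measured by CellTiter-Glo luminescence, 30 min at room temperature.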

[9] = p53 small molecule agonists, cell-based qHTS assay with rat liver microsomes: qHTS cell viability counter screen (AID 1963580); also: nearly all actives have a fitted effect of over 45% in size; also: potency is read from the fitted curve at half-maximal effect
How it was run: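 p53RE-bla HCT-116 cells (4,000/well) rested 5 h at 37 C, then given Tox21 compounds in DMSO with rat liver microsomes (0.5 mg/mL final) plus NADPH (0.5 mg/mL final) for 16 h at 37 C. Viability read by CellTiter-Glo luminescence after 30 min at room temperature.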

[10] = p53 small molecule agonists, cell-based qHTS assay: qHTS cell viability counter screen (AID 1963581); also: nearly all actives have a fitted effect of over 45% in size; also: potency is read from the fitted curve at half-maximal effect
How it was run: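 HCT-116 p53RE-bla cells, 4,000/well, plated 5 h before compound pin transfer; 16 h at 37 C; bla substrate 2 h RT; then CellTiter-Glo, 30 min RT, luminescence.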

[11] = p53 small molecule agonists, cell-based qHTS assay (AID 1963582; active = well fitted activation curve with a large enough effect in the signal ratio in the repeat runs, not every such curve was filed as active; the % refers to the signal ratio)
How it was run: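 Reporter line: p53RE-bla. Pre-incubation 5 h, 37 C, 5% CO2; compound (DMSO, pin tool) 16 h, 37 C; B/G FRET substrate 2 h RT; fluorescence intensity read.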

[12] = target: 5-hydroxytryptamine receptor 2A (Homo sapiens) (UniProt P28223); test: 5-hydroxytryptamine receptor 2A (HTR2A) small molecule agonists, cell-based qHTS assay (AID 1963587); also: nearly all actives have a fitted effect of over 30% in size
5-hydroxytryptamine receptor 2A (Homo sapiens), sequence (P28223 whole entry, looked up): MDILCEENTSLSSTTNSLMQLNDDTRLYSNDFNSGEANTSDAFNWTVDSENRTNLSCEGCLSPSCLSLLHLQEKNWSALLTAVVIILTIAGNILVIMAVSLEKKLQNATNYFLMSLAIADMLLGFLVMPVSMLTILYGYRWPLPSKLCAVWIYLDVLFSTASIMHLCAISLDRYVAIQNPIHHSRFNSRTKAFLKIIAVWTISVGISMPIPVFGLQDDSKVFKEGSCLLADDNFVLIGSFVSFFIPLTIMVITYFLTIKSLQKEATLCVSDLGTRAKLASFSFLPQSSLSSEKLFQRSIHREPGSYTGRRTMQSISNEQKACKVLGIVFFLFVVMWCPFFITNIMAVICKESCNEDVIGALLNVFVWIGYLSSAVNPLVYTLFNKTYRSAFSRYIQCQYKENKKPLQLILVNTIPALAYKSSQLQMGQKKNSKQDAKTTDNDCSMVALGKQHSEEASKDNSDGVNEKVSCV
How it was run: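 HTR2A-CHO cells, plated 18 h at 37 C/5% CO2, dye-loaded 1 h at 37 C; compounds in DMSO added by pin tool (agonist mode). Intracellular calcium flux read as kinetic fluorescence on FDSS over 2 min at 1 s intervals.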

[13] = target: Muscarinic acetylcholine receptor M1 (Homo sapiens) (UniProt P11229); test: Cholinergic receptor muscarinic 1 (CHRM1) small molecule agonists, cell-based qHTS assay (AID 1963589); also: nearly all actives have a fitted effect of over 35% in size
Muscarinic acetylcholine receptor M1 (Homo sapiens), sequence (P11229 whole entry, looked up): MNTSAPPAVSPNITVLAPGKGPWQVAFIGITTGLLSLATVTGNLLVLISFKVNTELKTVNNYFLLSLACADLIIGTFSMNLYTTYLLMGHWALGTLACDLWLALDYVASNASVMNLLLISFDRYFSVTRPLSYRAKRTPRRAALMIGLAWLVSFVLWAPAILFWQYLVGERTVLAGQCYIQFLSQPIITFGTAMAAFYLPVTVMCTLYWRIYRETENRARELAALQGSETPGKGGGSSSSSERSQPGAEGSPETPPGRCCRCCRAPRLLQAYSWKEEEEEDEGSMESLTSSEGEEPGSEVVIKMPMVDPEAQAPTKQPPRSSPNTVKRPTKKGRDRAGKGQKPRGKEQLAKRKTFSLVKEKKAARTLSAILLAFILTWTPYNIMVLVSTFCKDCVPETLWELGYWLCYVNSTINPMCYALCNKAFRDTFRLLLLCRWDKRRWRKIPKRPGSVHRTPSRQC
How it was run: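 Human M1 in stable CHO line; 18 h plating, 1 h dye load 37 C; cpd added (agonist mode); Ca2+ fluorescence kinetic read, 1 s intervals; 15 conc, 3 runs.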

[14] = cAMP Responsive Elements (CRE) small molecule agonists, cell-based qHTS assay (AID 1963590)
How it was run: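 HEK 293T CRE-bla, 2,000 cells/well, 18 h preincubation 37 C/5% CO2; cpds (DMSO) pinned, 3 h; LiveBLAzer B/G FRET substrate, 2 h RT.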

[15] = cAMP Responsive Elements (CRE) small molecule antagonists, cell-based qHTS assay (AID 1963591; active = well fitted inhibition curve with a large enough effect in the signal ratio in the repeat runs, not every such curve was filed as active; the % refers to the signal ratio)
How it was run: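 Beta-lactamase reporter read by FRET substrate (LiveBLAzer B/G) after 2 h at room temperature. CRE-bla HEK293T cells had received compound plus 0.25 uM (final) NKH477 for 3 h at 37 °C.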

[16] = target: Beta-2 adrenergic receptor (Homo sapiens) (UniProt P07550); test: Adrenergic beta2 receptor (ADRB2) small molecule antagonists, cell-based qHTS assay (AID 1963592); also: series mostly up to about 92 µM; nearly all actives have a fitted effect of over 50% in size
Beta-2 adrenergic receptor (Homo sapiens), sequence (P07550 whole entry, looked up): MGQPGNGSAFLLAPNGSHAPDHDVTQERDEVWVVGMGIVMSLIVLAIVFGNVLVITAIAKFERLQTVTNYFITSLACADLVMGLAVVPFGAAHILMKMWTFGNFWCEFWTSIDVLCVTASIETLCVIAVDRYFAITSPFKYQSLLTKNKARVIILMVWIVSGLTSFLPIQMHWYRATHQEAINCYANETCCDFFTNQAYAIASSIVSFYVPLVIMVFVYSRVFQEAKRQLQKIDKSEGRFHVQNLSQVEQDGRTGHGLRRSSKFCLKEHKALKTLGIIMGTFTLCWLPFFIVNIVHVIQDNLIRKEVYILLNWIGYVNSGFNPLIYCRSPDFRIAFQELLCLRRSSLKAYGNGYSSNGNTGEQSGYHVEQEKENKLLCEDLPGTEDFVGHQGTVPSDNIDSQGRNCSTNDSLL
How it was run: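 Cells (CHO, stable ADRB2 overexpression) incubated 18-20hr at 37C; compounds added from DMSO; agonist mix (1nM isoproterenol, 100uM IBMX, 25uM Ro-20-1724) added; 0.5hr RT; d2-cAMP and anti-cAMP-cryptate added; 1hr RT; 665/615 nm read.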

[17] = target: Beta-2 adrenergic receptor (Homo sapiens) (UniProt P07550); test: Adrenergic beta2 receptor (ADRB2) small molecule agonists, cell-based qHTS assay (AID 1963593);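 also: CHO cells stably overexpressing human ADRB2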
How it was run: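 CHO cells stably over-expressing ADRB2 were plated overnight at 37C, then dosed with compounds plus a stimulation mix containing 100uM IBMX and 25uM Ro-20-1724 for 0.5hr at room temperature. cAMP was measured by HTRF competition, 1hr.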

[18] = target: D(2) dopamine receptor (Homo sapiens) (UniProt P14416); test: Dopamine D2 receptor (DRD2) small molecule agonists, cell-based qHTS assay (AID 1963594); also: nearly all actives have a fitted effect of over 35% in size
D(2) dopamine receptor (Homo sapiens), sequence (P14416 whole entry, looked up): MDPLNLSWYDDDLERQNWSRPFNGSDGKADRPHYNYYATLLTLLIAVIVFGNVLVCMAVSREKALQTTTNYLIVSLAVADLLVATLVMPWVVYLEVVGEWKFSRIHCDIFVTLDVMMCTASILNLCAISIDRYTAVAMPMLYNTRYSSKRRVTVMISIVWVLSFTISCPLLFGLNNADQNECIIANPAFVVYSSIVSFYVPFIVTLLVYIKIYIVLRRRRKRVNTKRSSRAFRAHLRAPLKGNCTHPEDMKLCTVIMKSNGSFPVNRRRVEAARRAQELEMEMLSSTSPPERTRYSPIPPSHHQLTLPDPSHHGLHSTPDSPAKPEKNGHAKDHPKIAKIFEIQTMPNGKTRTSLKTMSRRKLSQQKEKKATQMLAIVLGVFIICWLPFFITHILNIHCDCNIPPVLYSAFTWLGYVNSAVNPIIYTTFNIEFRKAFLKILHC
How it was run: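 HEK293 cells stably expressing DRD2 were cultured 24 h at 37 C, then given Ro20-1724 (0.1 mM final) and compounds for 10 min at room temperature. NKH477 (200nM) was then added for 30 min. cAMP was read by HTRF.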

[19] = target: D(2) dopamine receptor (Homo sapiens) (UniProt P14416); test: Dopamine D2 receptor (DRD2) small molecule antagonists, cell-based qHTS assay (AID 1963595; active = well fitted inhibition curve with a large enough effect in the signal ratio in the repeat runs, with a control signal flat; the % refers to the signal ratio)
How it was run: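 DRD2-HEK293; 0.1 mM Ro20-1724; cpd 10 min RT; NKH477 200 nM + quinpirole 12 nM, 30 min RT; HTRF cAMP (cAMP-d2/anti-cAMP cryptate), 665/620 nm ratio after 1 h.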

[20] = target: 5-hydroxytryptamine receptor 2A (Homo sapiens) (UniProt P28223); test: 5-hydroxytryptamine receptor 2A (HTR2A) small molecule antagonists, cell-based qHTS assay (AID 1963586); also: nearly all actives have a fitted effect of over 45% in size
How it was run: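 Antagonist-mode intracellular calcium assay: DOI (4 nM) added after 5 min compound pre-incubation at room temperature to dye-loaded HTR2A-CHO cells. Fluorescence followed for 3 min, sampled every second.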

Structure (SMILES)	Potency [1]	Potency [2]	Potency [3]	Potency [4]	Potency [5]	Potency [6]	Potency [7]	Potency [8]	Potency [9]	Potency [10]	Potency [11]	Potency [12]	Potency [13]	Potency [14]	Potency [15]	Potency [16]	Potency [17]	Potency [18]	Potency [19]	Potency [20]
c1ccc2[nH]ccc2c1	8.49 µM (active) and inactive	6.01 µM (active) and inactive	inactive	inactive	inactive	inactive	inactive	inactive	inactive	inactive	inactive	inactive	inactive	inactive	inactive	inactive	inactive	inactive	–	–
O=S(=O)(O)c1ccc2cc(O)ccc2c1	inactive	inactive	inactive	inactive	inactive	inactive	inactive	inactive	inactive	inactive	inactive	inactive	inactive	inactive	inactive	inactive	inactive	inactive	inactive	–
CCCOC(=O)c1ccccc1	inactive	inactive	inactive	inactive	inactive	inactive	inactive	inactive	inactive	inactive	inactive	inactive	inactive	–	inactive	inactive	–	inactive	inactive	inactive
CCCCC(CC)CO (stereo not given)	inactive	inactive	inactive	inactive	inactive	inactive	inactive	inactive	inactive	inactive	inactive	–	inactive	inactive	inactive	inactive	inactive	inactive	inactive	inactive
CC(=O)C1=C(C)[C@@H]2C[C@@]3(C1)[C@H](C)CC[C@H]3C2(C)C	inactive	inactive	inactive	inactive	inactive	inactive	inactive	inactive	inactive	inactive	inactive	–	inactive	–	–	inactive	inactive	inactive	inactive	inactive
CC(=O)Nc1ccc2c(c1)Cc1cc(NC(C)=O)ccc1-2	inactive	inactive	inactive	inactive	inactive	inactive	inactive	inactive	inactive	inactive	inactive	inactive	inactive	–	–	inactive	inactive	inactive	inactive	inactive
O=C(O)c1ccc(S(=O)(=O)N(Cl)Cl)cc1	inactive	inactive	inactive	inactive	inactive	inactive	inactive	inactive	inactive	inactive	inactive	inactive	inactive	inactive	inactive	inactive	inactive	inactive	–	inactive
O=C(O)c1ccc2c(c1)C(=O)OC2=O	inactive	inactive	inactive	inactive	inactive	inactive	inactive	inactive	inactive	inactive	inactive	inactive	–	inactive	inactive	–	inactive	inactive	inactive	inactive
CN(C)CCOC(C)(c1ccccc1)c1ccccn1 (stereo not given)	inactive	inactive	inactive	inactive	inactive	inactive	inactive	inactive	inactive	inactive	inactive	inactive	inactive	inactive	inactive	inactive	inactive	inactive	inactive	–
C[Si](C)(C)O[Si](C)(C)C	inactive	inactive	inactive	inactive	inactive	inactive	inactive	inactive	inactive	inactive	inactive	inactive	–	inactive	inactive	inactive	inactive	inactive	inactive	inactive
Nc1ccccc1[N+](=O)[O-]	inactive	inactive	inactive	inactive	inactive	inactive	inactive	inactive	inactive	inactive	inactive	–	inactive	inactive	inactive	inactive	–	inactive	–	inactive
C=C(C)C(=O)O[C@H]1C[C@@H]2CC[C@@]1(C)C2(C)C	1.21 µM (active) and inactive	963 nM (active) and inactive	inactive	inactive	inactive	inactive	inactive	inactive	7.21 µM (active) and inactive	inactive	inactive	inactive	inactive	inactive	inactive	inactive	inactive	inactive	inactive	–
NC(=NCCCCCCN=C(N)/N=C(\N)Nc1ccc(Cl)cc1)/N=C(\N)Nc1ccc(Cl)cc1	24.2 µM (active) [middle of 5 runs]	inactive	inactive	inactive	inactive	inactive	inactive	40.4 µM (active) and 28.7 µM (active) and inactive	32.1 µM (active) and 41.5 µM (active) and inactive	45.3 µM (active) and inactive	inactive	inactive	inactive	inactive	inactive	–	–	inactive	–	–
NC(N)=NC(=O)c1nc(Cl)c(N)nc1N	inactive	inactive	inactive	inactive	inactive	inactive	inactive	inactive	inactive	inactive	inactive	–	–	inactive	inactive	inactive	inactive	inactive	inactive	–
CC1(C)S[C@@H]2[C@H](NC(=O)[C@H](N)c3ccccc3)C(=O)N2[C@H]1C(=O)O	inactive	inactive	inactive	inactive	inactive	inactive	inactive	inactive	inactive	inactive	inactive	–	–	inactive	inactive	inactive	inactive	inactive	inactive	–
